Assay outcomes from PubChem BioAssay.
A selection: hits, their analogues and other compounds. The true share with any hit is near 4.7%.
TRHR agonist: qHTS for Small Molecule Agonists and Allosteric Enhancers of Human TRH Receptor: Primary Screen for Agonists; Thyrotropin-releasing hormone receptor (Homo sapiens), P34981; TRHR cells, calcium flux fluo-8, FDSS agonist mode; activation, % at 2 µM; 360,000 tested, 0.18% active; further: 0% is about no effect
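Read-out: compound-evoked intracellular calcium rise in TRHR cells, fluo-8 dye, kinetic FDSS fluorescence at 1 s/cycle following a 10-cycle baseline. Cells cultured overnight before dye loading (30 min–1.5 h, RT).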
D1 PAM: Potentiators of Human D1 Dopamine Receptor: qHTS. D(1A) dopamine receptor (Homo sapiens), P21728. HEK293 TREx D1 cells, calcium flux, dopamine EC20 potentiation. potentiation, % at 10 µM. 360,000 tested, 0.036% active. AID 504651, 2011; in the data active means potentiation above about 30%; further: 0% is about no effect
Target sequence (P21728 whole entry, looked up): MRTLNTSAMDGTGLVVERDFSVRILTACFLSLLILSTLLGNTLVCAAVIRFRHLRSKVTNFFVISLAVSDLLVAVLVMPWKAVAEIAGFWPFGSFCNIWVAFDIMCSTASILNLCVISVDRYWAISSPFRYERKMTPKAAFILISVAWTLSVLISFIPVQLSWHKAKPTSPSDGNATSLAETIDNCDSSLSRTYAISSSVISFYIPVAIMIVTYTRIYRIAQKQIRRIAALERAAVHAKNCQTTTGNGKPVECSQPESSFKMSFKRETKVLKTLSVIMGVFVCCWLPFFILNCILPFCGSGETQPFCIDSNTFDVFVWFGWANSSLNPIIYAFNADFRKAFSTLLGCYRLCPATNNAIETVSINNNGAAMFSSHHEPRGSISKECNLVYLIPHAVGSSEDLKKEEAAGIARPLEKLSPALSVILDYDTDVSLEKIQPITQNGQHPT
D1 antag: Antagonist of Human D 1 Dopamine Receptor: qHTS | HEK293 TREx D1 cells, calcium flux, dopamine EC80; hits give low values | activity change, negative = inhibition, % at 10 µM | 360,000 tested, 3.2% active; in the data active means activity change below about -30%; further: on the % scale 0 is the no-effect control and ±100 the full control effect
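After overnight tetracycline induction at 30 C, force-coupled D1 HEK293 cells took up a no-wash calcium dye at room temperature. Compounds were added and monitored 180 s, and the response to EC80 dopamine was then recorded.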
D1 agonist: Allosteric Agonists of the Human D1 Dopamine Receptor: qHTS; D(1A) dopamine receptor (Homo sapiens), P21728; activation, % at 2 µM; 360,000 tested, 1% active; HEK293 T-REx D1 cells, calcium flux, agonist mode; further: 0% is about no effect
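Agonism was scored from calcium flux recorded over 180 s (1 read/s) after pintool compound addition, following a 10-cycle baseline. Cells were inducible force-coupled HEK293 TREx D1, plated overnight at 30 C and loaded with no-wash calcium dye.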
TRHR PAM: qHTS for Small Molecule Agonists and Allosteric Enhancers of Human TRH Receptor: Primary Screen for Enhancers; 360,000 tested, 0.66% active; enhancement, % at 2 µM; TRHR cells, fluo-8 calcium fluorescence, EC20 TRH enhancement; Thyrotropin-releasing hormone receptor (Homo sapiens), P34981; in the data active means enhancement above about 30%; further: 0% is about no effect
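TRHR-expressing cells loaded with fluo-8 calcium dye were read kinetically (ex 480/em 530) during compound addition, then stimulated with an EC20 of TRH (10 nM final). Enhancement of the Gq-mediated intracellular calcium response was scored.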
The depositor's hits bear a star. Unless noted, no stated cut-off is given here; in the data, active means activation above about 30%; inactive means the rest.

For CN(C)/C=C1\SC(=S)N(c2ccc(F)cc2)C1=O the results were TRHR agonist 2.8, D1 PAM -2.1, D1 antag -4.0, D1 agonist 12.7 and TRHR PAM 22.7.
For O=C(CCc1ccccc1)NCCSc1ccccc1 the results were TRHR agonist -0.8, D1 PAM 1.0, D1 antag 4.5, D1 agonist 0.0 and TRHR PAM -4.2.
`CCOC(=O)N1CCN(Cc2nc3cc(NC(=O)c4ccc(OC)cc4)ccc3n2C(C)C)CC1` gave TRHR agonist -0.4, D1 PAM -3.0, D1 antag -39.0*, D1 agonist 0.7 and TRHR PAM -21.1.
COc1ccc(-n2c(C)cc(/C=C/c3nc(O)c([N+](=O)[O-])c(=O)[nH]3)c2C)cc1 was read as TRHR agonist 0.3, D1 PAM -4.1, D1 antag -54.5*, D1 agonist 1.3 and TRHR PAM 8.3.
For COc1ccc(OC)c(NCc2cccn2-c2nnc(N3CCCCC3)s2)c1 the results were TRHR agonist -0.7, D1 PAM -5.0, D1 antag -7.3, D1 agonist -1.1 and TRHR PAM -3.8.
COc1cccc(-c2nc(CS(=O)(=O)CC(=O)NCC(C)c3ccccc3)c(C)o2)c1 (configuration not stated) was read as TRHR agonist -0.5, D1 PAM -2.8, D1 antag 5.9, D1 agonist 69.6* and TRHR PAM 11.4.
For CC(C)Oc1ccc(CNS(=O)(=O)c2ccc(-c3cc(C(F)(F)F)on3)s2)cc1 the results were TRHR agonist 0.1, D1 PAM -2.9, D1 antag 0.6, D1 agonist 3.6 and TRHR PAM 0.8.
For O=C1NC(=S)/C(=C\c2ccc(-c3ccccc3Cl)o2)S1 the results were TRHR agonist 3.3, D1 PAM -3.0, D1 antag -1.5, D1 agonist 9.6 and TRHR PAM -0.9.
For CC1=C(C(=O)Nc2ccc(C)cc2C)C(CC(C)C)n2nc(SCc3ccccc3C)nc2N1 (configuration not stated) the results were TRHR agonist 0.9, D1 PAM -1.9, D1 antag -35.5*, D1 agonist -1.4 and TRHR PAM -1.8.
`CC(C)CC(=O)NC(=S)Nc1ccc(NC(=O)c2ccco2)cc1` gave TRHR agonist -0.1, D1 PAM -3.0, D1 antag -35.6*, D1 agonist 11.5 and TRHR PAM 3.9.
`O=C(COc1ccc(F)cc1)Nc1c(C(=O)N2CCC(N3CCCCC3)CC2)oc2ccccc12` gave TRHR agonist 0.4, D1 PAM -4.0, D1 antag -34.8*, D1 agonist 3.9 and TRHR PAM -0.4.
Screening CC(=O)N1c2ccc(S(=O)(=O)NCCC(=O)Nc3ccc(Br)c(C)c3)cc2CC1C (configuration not stated) returned TRHR agonist -0.2, D1 PAM -3.7, D1 antag -2.5, D1 agonist 3.6 and TRHR PAM 1.4.
`COc1ccc([C@]23Cc4cc(OC)c(OC)cc4C(O2)C2=C(CCCC2=O)O3)cc1` gave TRHR agonist 0.4, D1 PAM -3.2, D1 antag 5.8, D1 agonist -0.1 and TRHR PAM -5.3.
Cc1nn(CC(=O)NCCc2ccco2)c(=O)c2nn(-c3ccccc3)c(C)c12 was read as TRHR agonist -0.1, D1 PAM -5.8, D1 antag 2.7, D1 agonist 0.2 and TRHR PAM 0.5.
Cc1ccc(C)c(S(=O)(=O)NCc2ccc(C(=O)N3CCN(C)CC3)cc2)c1 was read as TRHR agonist -0.2, D1 PAM -3.6, D1 antag -31.7*, D1 agonist 3.8 and TRHR PAM 3.5.
For Cc1ccc(S(=O)(=O)c2nc(-c3ccccc3Cl)oc2NCCCN2CCOCC2)cc1 the results were TRHR agonist 1.0, D1 PAM -3.8, D1 antag -7.7, D1 agonist -1.2 and TRHR PAM 34.5*.
`CCOC(=O)c1ccc(NC(=O)c2c(-c3c(F)cccc3Cl)noc2C)cc1` gave TRHR agonist 3.1, D1 PAM -3.6, D1 antag -11.0, D1 agonist 9.7 and TRHR PAM 2.3.
COc1ccc([N+](=O)[O-])cc1NC(=O)c1ccccc1SC was read as TRHR agonist -1.5, D1 PAM -4.8, D1 antag -43.5*, D1 agonist 1.3 and TRHR PAM 5.9.
COc1ccccc1N(CC(=O)N/N=C(\C)c1cccc(Br)c1)S(C)(=O)=O was read as TRHR agonist -0.5, D1 PAM -5.8, D1 antag -30.2*, D1 agonist 0.4 and TRHR PAM -3.4.
For CCc1nn2c(-c3ccco3)ccnc2c1-c1ccccc1 the results were TRHR agonist 1.5, D1 PAM -4.8, D1 antag -17.1, D1 agonist 7.1 and TRHR PAM 7.7.
Cc1nn(C)cc1NC(=O)Cn1nc(C(F)(F)F)cc1C1CC1 was read as TRHR agonist 0.2, D1 PAM -7.0, D1 antag -66.7*, D1 agonist -0.7 and TRHR PAM -0.7.
Screening Cc1nn(C(C)C)c(C)c1CN1CCC(C(=O)Nc2cccc(-c3cccc(F)c3)c2)CC1 returned TRHR agonist 1.3, D1 PAM -7.0, D1 antag 8.0, D1 agonist 31.5* and TRHR PAM 0.6.
`CCN(CCCNC(=O)c1ccc(Sc2ccc(Cl)cc2)c(NC(C)=O)c1)c1ccccc1` gave TRHR agonist -0.8, D1 PAM -0.6, D1 antag 21.0, D1 agonist 5.8 and TRHR PAM 3.3.
COc1cccc(CN2CC(C(=O)NCc3cccc(N4CCCC4)c3)CCC2=O)c1 (configuration not stated) was read as TRHR agonist -0.6, D1 PAM 2.6, D1 antag 4.6, D1 agonist -0.4 and TRHR PAM -8.6.
`Cc1c(C)c2ccc(OCC(=O)N3CC[C@@]4(O)CCCC[C@H]4C3)cc2oc1=O` gave TRHR agonist 0.4, D1 PAM 0.8, D1 antag -11.3, D1 agonist 1.9 and TRHR PAM 4.9.
`CCOc1ccc(CNC(=O)C2CCCN(c3nc4c(C)cc(C)cc4s3)C2)cc1` (configuration not stated) gave TRHR agonist 0.0, D1 PAM -5.7, D1 antag -21.1, D1 agonist 1.5 and TRHR PAM 1.3.
CCN(Cc1ccccc1)C(=O)CN1C(=O)NC(CC)(c2ccc(F)cc2)C1=O (configuration not stated) was read as TRHR agonist 0.2, D1 PAM -14.7, D1 antag 9.8, D1 agonist 6.1 and TRHR PAM 31.0*.
